Only some compounds are listed: those with a hit (about 5.7% of all), similar ones and a draw of the others.
HP1b binding inh: blocks HP1-beta chromodomain binding to methylated histone tails | AlphaScreen HP1-beta / biotin-H3K9me3 peptide binding | Potency, µM (series often up to 114 µM), inactives show top-dose activity change, negative = inhibition, hits mostly inhibitors | actives 0.56% (n = 390,000) | AID 540317; also: potency is read from the fitted curve at half-maximal effect; nearly all actives have a fitted effect of over 70% in size
Target sequence (P83916 whole entry, looked up): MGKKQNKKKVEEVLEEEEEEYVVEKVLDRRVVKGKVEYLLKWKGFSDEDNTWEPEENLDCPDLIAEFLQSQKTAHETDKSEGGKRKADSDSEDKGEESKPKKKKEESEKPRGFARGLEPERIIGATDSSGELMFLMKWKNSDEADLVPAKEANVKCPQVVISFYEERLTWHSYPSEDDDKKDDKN
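AlphaScreen: HP1-beta (50 nM) preformed 30 min with biotin-H3(1-18)K9me3 peptide (50 nM) in PBS pH 7.4, 0.01% Tween-20. Compound added for 30 min at RT, then streptavidin donor/nickel chelate acceptor beads (10 ug/mL) for 30 min.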
L3MBTL1 block: L3MBTL1 (human) inhibition; actives 0.66% (n = 230,000); AID 485360; Potency, µM (top dose mostly 57.1 µM), for inactives: top-dose activity, negative = inhibition, usual class: inhibitors; AlphaScreen L3MBTL1–H3K9me1 peptide binding; Q9Y468; also: potency is read from the fitted curve at half-maximal effect; % is scaled to controls: 0 for no effect and ±100 for the full control effect; nearly all actives have a fitted effect of over 60% in size
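AlphaScreen assay: L3MBTL1 (50 nM final) was preincubated 30 min at room temperature with biotinylated H3(1-15)K9me1 peptide (75 nM final), then 30 min with library compounds; streptavidin donor and nickel chelate acceptor beads (10 ug/mL final) added, 30 min dark.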
PI5P4Ka inh: blocks human PI5P4K alpha kinase activity; AID 652105; PI5P4Kalpha enzyme, ADP-Glo luminescence, 60 min; active compounds read low; P48426; max response, %; actives 1.2% (n = 330,000); active = max response of -50% or lower; inconclusive = between -30% and -50%; inactive = -30% or higher; also: value at the top dose of about 77 µM; % is scaled to controls: 0 for no effect and ±100 for the full control effect
Target sequence (P48426 whole entry, looked up): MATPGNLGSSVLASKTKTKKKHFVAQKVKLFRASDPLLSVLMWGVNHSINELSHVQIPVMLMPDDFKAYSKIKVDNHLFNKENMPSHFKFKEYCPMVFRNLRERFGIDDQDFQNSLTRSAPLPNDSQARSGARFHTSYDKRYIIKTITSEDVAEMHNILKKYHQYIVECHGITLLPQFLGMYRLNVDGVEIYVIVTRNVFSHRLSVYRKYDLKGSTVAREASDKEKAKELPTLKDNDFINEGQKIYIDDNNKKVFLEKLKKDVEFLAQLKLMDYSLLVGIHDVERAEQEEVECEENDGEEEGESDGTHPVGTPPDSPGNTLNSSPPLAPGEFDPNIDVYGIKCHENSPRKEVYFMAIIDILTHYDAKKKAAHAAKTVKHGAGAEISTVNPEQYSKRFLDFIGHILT
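Luminescence from ADP-Glo served as readout of PI5P4Kalpha activity in a qHTS format. Reaction: enzyme, substrate, compound, ATP at 5 microM final, 60 min at RT.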
JMJD2A Tudor: JMJD2A Tudor domain (human) inhibition; O75164; AlphaScreen JMJD2A-Tudor / H3K4me3 peptide binding; Potency, µM (highest dose often 114 µM), without a hit: top-dose activity change, negative = inhibition, actives largely listed as inhibitors; actives 4.4% (n = 390,000); AID 504339; also: potency is read from the fitted curve at half-maximal effect; % is scaled to controls: 0 for no effect and ±100 for the full control effect; nearly all actives have a fitted effect of over 50% in size
KDM4E inh: inhibitors of human JMJD2E histone demethylase | Potency, µM (series often up to 57.1 µM), without a hit: at the highest dose activity change, negative = inhibition, actives largely listed as inhibitors | JMJD2E catalytic domain, FDH-coupled NADH fluorescence (FDH is formaldehyde dehydrogenase) | B2RXH2 | actives 1.6% (n = 230,000); active = well fitted inhibition curve with a large enough effect, not every such curve was filed as active; inconclusive = small, poorly fitted or top-dose-only effect, or another doubt; inactive = no such curve, though single readings can be large or run the other way;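 also: potency is read from the fitted curve at half-maximal effect; 0% = wells with enzyme and -100% = buffer wells without enzyme; nearly all actives have a fitted effect of over 50% in size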
BAZ2B block: BAZ2B (human) inhibition; AlphaScreen BAZ2B-H3K14Ac peptide displacement; Potency, µM (top dose mostly 114 µM), for inactives: at the top dose activity change, negative = inhibition, most hits filed as inhibitors; actives 4.4% (n = 360,000); AID 504333; also: potency is read from the fitted curve at half-maximal effect; % is scaled to controls: 0 for no effect and ±100 for the full control effect; nearly all actives have a fitted effect of over 60% in size
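Inhibition is scored as reduced AlphaScreen emission. The BAZ2B/b-H3(5-23)K14Ac complex (50 nM each) in PBS pH 7.4, 0.01% Tween-20 meets compound (up to 110 uM) for 30 min at RT before bead addition.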
* marks the source's active call; other numbers are inactive results; ? = inconclusive; nt = no result given; [ ] = remark or other dose. Unless noted, calls follow the shape of the dose curve; as a rule, active = well fitted inhibition curve with a large enough effect; inconclusive = small, poorly fitted or top-dose-only effect; inactive = no such curve, though single readings can be large or run the other way.

SMILES | HP1b binding inh | L3MBTL1 block | PI5P4Ka inh | JMJD2A Tudor | KDM4E inh | BAZ2B block
COc1cc(OC)c(/C=N/n2c(C3CCCCC3)n[nH]c2=S)c(OC)c1 | -0.4% | nt | -6.1 | 3.98µM* | nt | -18.2%
S=c1[nH]nc(COc2ccccc2)n1Cc1ccccc1 | 3.9% | -3.3% | 1.2 | 89.1µM* | -4.9% | -3.0%
CC(C)(C)c1ccc(S(=O)(=O)N(CCCN2CCOCC2)Cc2cccs2)cc1 | 15.8µM* | -16.3% | 4.4 | 22.4µM* | -7.1% | 25.1µM*
CCN1CCCC(OC(=O)c2cc(-c3ccc(C)cc3)nc3ccccc23)C1 (configuration not stated) | 12.8% | -11.8% | 7.9 | 17.8µM* | ? | nt
O=C1c2ccccc2C(Nc2ccc3c(c2)OCCO3)N1c1ccc(Cl)cn1 (configuration not stated) | ? | nt | -2.1 | ? | -7.5% | 39.8µM*
C=CCOc1ccc(C(c2c(C(=O)O)[nH]c3ccccc23)c2c(C(=O)O)[nH]c3ccccc23)cc1 | 70.8µM* | nt | ? | 79.4µM* | nt | 50.1µM*
CCCCc1nn2c(=O)cc(COC(=O)c3ccccc3NC(=O)C3CCCCC3)nc2s1 | 18.2% | nt | nt | -9.9% | nt | -18.2%
CC(C)c1ccc(OCC(O)CN2CCN(c3ccccc3)CC2)cc1 (configuration not stated) | -5.9% | nt | 13.4 | -35.9% | -8.1% | 56.2µM*
Cc1nn(CC(=O)NC2CC2)c(C)c1S(=O)(=O)N(C)C | nt | nt | 2.4 | nt | nt | nt
Cc1ccc(-c2[nH]nc3c2C(c2ccsc2)C(C#N)=C(N)O3)cc1 (configuration not stated) | 17.3% | nt | -52.0* | -6.2% | -2.5% | 4.3%
COc1ccc2c(c1)sc1ncc(C(=O)NCc3ccc(Cl)cc3)c(=O)n12 | 53.5% | nt | nt | 16.4% | nt | 2.1%
COc1ccc(N2CCN(c3oc(-c4ccccc4OC)nc3C#N)CC2)cc1 | ? | ? | nt | 12.6µM* | 1.9% | 8.91µM*
COc1ccc(Nc2ncnc3c2cnn3C)c(OC)c1 | 28.8% | nt | nt | -20.8% | nt | 1.4%
Oc1ccc(/C=N/NC(=S)NCCN2CCOCC2)c(O)c1 | 7.8% | 22.4µM* | 6.7 | 56.2µM* | 35.5µM* | 10µM*
COc1ccc(-c2nc(C)ncc2-c2ccccc2)c(O)c1 | 21.8% | nt | 1.9 | -18.4% | nt | -5.8%
O=C(NCCO)c1c(O)c2cccc3c2n(c1=O)CC3 | 17.0% | nt | 11.6 | 56.2µM* | ? | -35.0%
CCCNS(=O)(=O)c1ccc(NC(=O)c2ccccn2)cc1 | 16.3% | -3.8% | 6.0 | 20µM* | 3.3% | 0.3%
CN1CCc2c(sc3c2c(=O)n(-c2ccccc2)c2n[nH]c(=S)n32)C1 | 34.1% | 1.6% | nt | 39.8µM* | -13.7% | -4.5%
COc1cc(C2c3c([nH]c(=O)[nH]c3=O)Nc3ccc4ccccc4c32)ccc1O (configuration not stated) | ? | ? | -6.4 | ? | ? | ?
C=CCn1c(=O)[nH]c2cc(C(=O)N3CCN(c4ccc(C(C)=O)cc4)CC3)ccc2c1=O | 23.7% | nt | nt | -21.5% | ? | -35.3%
O=C(N/N=C/c1cc(Br)c(Br)o1)c1ccc2c(c1)OCCO2 | ? | ? | -56.8* | 39.8µM* | ? | 44.7µM*
O=C(Nc1cc(Cl)ccc1Cl)c1cc(S(=O)(=O)N2CCc3ccccc3C2)ccc1F | 26.8% | nt | nt | -11.3% | nt | 0.9%
O=C(Nc1ccccc1)c1ccc(Br)c(S(=O)(=O)N2CCCCC2)c1 | 46.5% | nt | nt | -23.4% | nt | -13.2%
Cc1ccc(-n2c(C)cc(/C=C3\NC(=O)NC3=O)c2C)c(C)c1 | ? | -7.1% | ? | 35.5µM* | 25.1µM* | 39.8µM*
CN1C(=O)c2ccccc2CC12c1ccccc1C(=O)N2C (configuration not stated) | nt | nt | -10.6 | nt | nt | nt
SMILES | HP1b binding inh | L3MBTL1 block | PI5P4Ka inh | JMJD2A Tudor | KDM4E inh | BAZ2B block
COc1ccc(CN=C(C)c2c(C(F)(F)F)[nH]n(-c3nc4ccccc4s3)c2=O)cc1 | 13.2% | nt | nt | -10.3% | 3.1% | 7.3%
Nc1ccc2nc(-c3ccc(-c4nc5ccc(N)cc5[nH]4)cc3)[nH]c2c1 | 19.0% | nt | -24.0 | -33.3% | nt | ?
[O-][n+]1c2c(c3c4non(O)c4ccc31)CCCC2 | -16.0% | nt | nt | ? | 2.2% | 39.8µM*
N#CC1=C(N)Oc2n[nH]c(-c3ccccc3)c2C1c1ccsc1 (configuration not stated) | 13.7% | -27.3% | -65.0* | -25.3% | ? | -7.4%
O=C(Nc1cccc(F)c1)c1ccc2c(c1)N(Cc1ccccc1)C(=O)c1ccccc1S2(=O)=O | 44.4% | nt | nt | -9.3% | nt | -1.6%
COC(=O)C1=C(O)/C(=C\c2cc(C)n(-c3ccccc3C)c2C)N=C1C | 2.8% | nt | nt | -29.3% | ? | 79.4µM*
CCCCCn1cc2c(c1-c1ccccc1Br)c(=O)n(C)c(=O)n2C | -8.5% | nt | nt | ? | nt | -34.3%
O=C(C=Cc1ccccc1O)c1ccccc1O | ? | nt | 3.6 | ? | nt | nt
CCn1c(C)c(C)c2cc(C(=O)NCc3ccc(F)cc3)ccc21 | -1.9% | nt | nt | ? | nt | ?
Cc1c(C(=O)N2CCN(Cc3ccccc3)CC2)oc2c1C(=O)CC(C)(C)C2 | 18.3% | nt | 2.6 | -16.6% | nt | 79.4µM*
CCc1noc(C)c1C(=O)Nc1nc(-c2cc(OC)ccc2OC)cs1 | 2.9% | -4.5% | -1.7 | -24.8% | nt | -0.7%
CC1=C(C(N)=O)C(c2cccc(C)c2)n2nc(-c3cccc(C)c3)nc2N1 (configuration not stated) | -1.5% | nt | nt | -23.5% | nt | -6.0%
Cc1ccc(S(=O)(=O)N2CCN(Cc3ccccc3C(F)(F)F)CC2)cc1 | ? | -0.3% | 0.7 | ? | -26.2% | 56.2µM*
CCCCCn1c(=O)c2ccccc2n2c(=S)[nH]nc12 | 0.2% | nt | -19.0 | 6.31µM* | nt | -33.2%
CCOc1ccc(-c2nn[nH]n2)cc1 | 13.7% | nt | -12.8 | 50.1µM* | -2.0% | ?
CN1CCC(C(=O)C(=O)O)C1=O (configuration not stated) | 70.8µM* | nt | 23.1 | 20µM* | nt | nt
COc1ccc(C)cc1NC(=O)CNC(=O)[C@@H]1Cc2ccccc2CN1 | 29.2% | nt | 0.1 | -12.0% | nt | -5.7%[57.1 µM]
Cc1ccc(-n2c(C)cc(C3=NNC(=NC4CC4)SC3)c2C)cc1C | ? | -7.2% | 3.2 | 50.1µM* | -10.8% | 50.1µM*
CCOC(=O)c1cnc2c(OC)cccc2c1N1CCN(c2ccccc2OC)CC1 | -23.7% | -8.6% | 0.0 | ? | ? | ?

Screening data from PubChem.
